# Reference: PubChem BioAssay
# The source made the active and inactive calls. Unless noted, the rule behind the calls is not given here.
# Tests used:
# [1] = A549 cell viability effects, profiling panel, calcein-AM fluorescence, 48 h, basal (AID 1162); conditions: higher = more signal; note: test concentration not given here
# [2] = adipocyte viability effects, profiling panel, cell-based, 3T3-L1 adipocytes, calcein-AM fluorescence, 48 h, basal (AID 1163); conditions: 3T3-L1 adipocytes viability, higher = more signal; note: test concentration not given here
# [3] = HepG2 cell viability effects, profiling panel, calcein-AM fluorescence, 48 h, basal (AID 1164); conditions: higher = more signal; note: test concentration not given here
# [4] = MM1S cell viability effects, profiling panel, calcein-AM fluorescence, 48 h, basal (AID 1165); conditions: higher = more signal;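 note: viability of MM1S multiple myeloma cells under basal unstimulated conditions; test concentration not given here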
# [5] = basal RPMI8226 viability, no added stimulus, profiling panel, cell-based, calcein-AM fluorescence, 48 h, PK04 Diversity Set (AID 1166); conditions: RPMI8226 myeloma viability, higher = more signal;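 note: cells grown under basal conditions without added stimulus; test concentration not given here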
# [6] = basal HepG2 mitochondrial membrane potential changes, profiling panel, cell-based, JC-1 fluorescence, 24 h, 100 nL compound (AID 1167); conditions: higher = more signal; note: test concentration not given here
# [7] = basal 3T3-L1 adipocyte mitochondrial potential changes, profiling panel, cell-based, JC-1 fluorescence, 3T3-L1 adipocytes, 24 h, 100 nL compound (AID 1168); conditions: JC-1 mitochondrial fluorescence, higher = more signal, called active from +8 up or from −8 down; note: test concentration not given here
# [8] = basal RPMI8226 mitochondrial membrane potential changes, profiling panel, cell-based, JC-1 fluorescence, 24 h, 100 nL compound (AID 1169); conditions: RPMI8226 myeloma, JC-1 mitochondrial potential fluorescence, higher = more signal; note: test concentration not given here
# [9] = basal MM1S mitochondrial membrane potential changes, profiling panel, cell-based, JC-1 fluorescence, 24 h, 100 nL compound (AID 1170); conditions: higher = more signal; note: test concentration not given here
# [10] = A549 lung cancer cell viability effects, profiling panel, resazurin fluorescence, 24 h, PK04 Diversity Set (AID 1171); conditions: higher = more signal, called active from +8 up or from −8 down; note: test concentration not given here
# [11] = HepG2 liver cancer cell viability effects, profiling panel, resazurin fluorescence, 24 h, PK04 Diversity Set (AID 1172); conditions: higher = more signal; note: test concentration not given here
# [12] = basal S. cerevisiae growth modulation, no modifier, primary screen, OD600, strain BY4716, 24 h, basal condition (AID 1173); conditions: OD600, 24 h, higher = more signal, called active from +8 up or from −8 down
# [13] = MM1S myeloma cell viability, profiling panel, resazurin fluorescence, basal, 24 h, PK04 Diversity Set (AID 1174); conditions: higher = more signal, called active from +8 up or from −8 down;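 note: MM1S multiple myeloma cell line; test concentration not given here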
# [14] = biological target: Dihydroorotate dehydrogenase (quinone), mitochondrial (Plasmodium falciparum (isolate 3D7)) (UniProt Q08210); assay: PfDHODH enzyme inhibitors, primary screen, biochemical, C-terminal His tag, absorbance 600 nm (AID 1175); conditions: DCIP absorbance 600 nm, higher = more signal, called active from +8 up or from −8 down;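 note: recombinant parasite enzyme with a five histidine tag at its C terminus; test concentration not given here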
# Sequence of Dihydroorotate dehydrogenase (quinone), mitochondrial (Plasmodium falciparum (isolate 3D7)) (Q08210 whole entry, looked up): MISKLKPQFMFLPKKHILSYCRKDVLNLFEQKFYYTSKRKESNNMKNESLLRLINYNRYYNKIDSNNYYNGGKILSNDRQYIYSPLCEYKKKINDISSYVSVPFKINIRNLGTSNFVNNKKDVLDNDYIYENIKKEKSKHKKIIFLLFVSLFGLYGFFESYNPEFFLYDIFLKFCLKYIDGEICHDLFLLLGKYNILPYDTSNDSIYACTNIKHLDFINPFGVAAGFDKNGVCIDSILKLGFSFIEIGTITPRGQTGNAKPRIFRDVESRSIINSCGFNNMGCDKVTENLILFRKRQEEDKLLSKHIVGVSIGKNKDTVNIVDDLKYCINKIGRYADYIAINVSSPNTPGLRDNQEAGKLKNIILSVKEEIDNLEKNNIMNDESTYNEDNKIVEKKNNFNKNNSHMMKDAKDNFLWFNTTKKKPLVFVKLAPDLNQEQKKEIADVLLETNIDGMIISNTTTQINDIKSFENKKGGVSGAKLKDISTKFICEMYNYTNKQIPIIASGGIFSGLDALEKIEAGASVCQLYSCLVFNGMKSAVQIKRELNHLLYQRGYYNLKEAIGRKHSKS
# [15] = P. aeruginosa biofilm formation inhibitors, primary screen, strain PAO1, LB-PBS medium, absorbance 600 nm (AID 1176); note: test concentration not given here; conditions: P. aeruginosa PAO1 growth/biofilm, A600, 12 h; higher = more signal
# [16] = S. cerevisiae RM11-1a growth modifiers, primary screen, strain RM11-1a, OD600, basal, 24 h (AID 1177); conditions: OD600, 24 h, higher = more signal, called active from +8 up or from −8 down;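 note: cultures grown under basal conditions with no added stressor; test concentration not given here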
# [17] = E. coli acrAB mutant growth effects, primary screen, E. coli filamentation inducers, strain DRC39, OD650, 24 h (AID 1178); conditions: higher = more signal, called active from +8 up or from −8 down;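 note: growth measured as culture turbidity by optical density at 650 nm; test concentration not given here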
# [18] = E. coli acrAB mutant growth effects, primary screen, E. coli filamentation inducers, strain DRC39, OD650, 48 h (AID 1179);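 note: screen aims at cell division blockers that make cells filament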; conditions: E. coli DRC39 delta-acrAB growth, higher = more signal, called active from +8 up or from −8 down
# [19] = RPMI8226 myeloma cell viability, profiling panel, resazurin fluorescence, basal, 24 h, PK04 Diversity Set (AID 1180); conditions: higher = more signal;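 note: RPMI8826 multiple myeloma cell line at 5000 cells per well; test concentration not given here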
# [20] = biological target: E3 ubiquitin-protein ligase XIAP (Homo sapiens) (UniProt P98170); assay: XIAP binders, primary screen, biophysical, small-molecule microarray, fluorescence 635 nm (AID 1181); conditions: small-molecule microarray binding, higher = more signal;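 note: score merges 667 nm emission and signal to noise over triplicate slides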
# Sequence of E3 ubiquitin-protein ligase XIAP (Homo sapiens) (P98170 whole entry, looked up): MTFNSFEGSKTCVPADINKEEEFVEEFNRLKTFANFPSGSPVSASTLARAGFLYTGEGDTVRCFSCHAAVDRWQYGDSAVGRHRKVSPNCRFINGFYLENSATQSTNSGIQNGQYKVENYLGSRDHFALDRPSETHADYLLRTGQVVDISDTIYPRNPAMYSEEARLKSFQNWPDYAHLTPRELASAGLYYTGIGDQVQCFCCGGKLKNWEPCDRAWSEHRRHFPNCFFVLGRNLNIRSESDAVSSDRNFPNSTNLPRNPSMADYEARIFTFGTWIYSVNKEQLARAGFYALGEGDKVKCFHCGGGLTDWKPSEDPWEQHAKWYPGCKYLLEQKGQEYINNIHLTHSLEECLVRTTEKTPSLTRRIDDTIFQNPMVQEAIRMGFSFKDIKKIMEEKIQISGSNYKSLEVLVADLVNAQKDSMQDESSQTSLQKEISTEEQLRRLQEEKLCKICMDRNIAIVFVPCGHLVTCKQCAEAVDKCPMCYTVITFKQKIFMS
Compound,z-score [1],z-score [2],z-score [3],z-score [4],z-score [5],z-score [6],z-score [7],z-score [8],z-score [9],z-score [10],z-score [11],z-score [12],z-score [13],composite z-score [14],z-score [15],z-score [16],z-score [17],z-score [18],z-score [19],composite z-score [20]
CCCCC(O)C1C=CC2C(=O)N(c3ccccc3)C(=O)C2N1Nc1ccccc1 (stereo not given),0.645,-1.91,-0.371,0.225,-0.374,-1.43,0.466 (inactive),-0.241,0.0498,0.134 (inactive),0.281,-1.67 (inactive),-0.125 (inactive),0.477 (inactive),-0.0625 (inactive),0.632 (inactive),-0.407 (inactive),0.483 (inactive),-0.0096,0.366
O=C1N(CCS(=O)(=O)c2ccccc2)c2ccccc2C[C@]12N=C(c1ccc(OCCCO)cc1)O[C@@H]2c1ccccc1,-0.982,0.0009,0.207,-0.967,-2.48,-0.484,1.07 (inactive),-0.687,-0.242,-1.37 (inactive),-0.285,0.376 (inactive),-2.11 (inactive),-2.58 (inactive),0.575 (inactive),2.74 (inactive),0.39 (inactive),-0.0504 (inactive),-0.885,0.311
CCCC[C@H]1OB(O)C[C@H]2C1=C(COc1ccccc1)C[C@H]1C(=O)C=CC(=O)[C@H]12,0.696,-0.0337,0.176,-3.27,-3.25,-1.59,-0.201 (inactive),-0.431,-1.08,0.121 (inactive),-0.149,-5.19 (inactive),-0.286 (inactive),-0.973 (inactive),0.531 (inactive),-0.179 (inactive),1.78 (inactive),0.715 (inactive),0.262,0.0264
COCCCNC(=O)[C@@]1(CCC(=O)OC(C)(C)C)COC(c2ccc(OCCCO)cc2)=N1,-0.487,0.129,-0.642,-1.43,-0.24,0.195,-1.05 (inactive),-0.438,0.012,2.45 (inactive),1.18,-0.579 (inactive),1.27 (inactive),-0.176 (inactive),-0.978 (inactive),-0.561 (inactive),0.391 (inactive),0.624 (inactive),0.928,-0.0272
O=C(O)[C@H](Cc1ccccc1)n1cc(C2(O)CCCCC2)nn1,-0.53,-1.54,0.105,-0.364,-0.361,-1.14,-0.569 (inactive),0.791,-0.417,0.0465 (inactive),-0.466,-0.415 (inactive),-0.625 (inactive),-1.6 (inactive),0.055 (inactive),-0.563 (inactive),-0.128 (inactive),-0.477 (inactive),-0.88,-0.0668
CN(C)CCCNC(=O)[C@@]1(Cc2ccccc2I)c2ccccc2C(=O)N(C2CCCCC2)[C@H]1c1ccc(CO)cc1,-4.29,-0.546,-5.11,-3.78,-4.34,-2.13,2.14 (inactive),-1.01,-2.49,-6.91 (inactive),-6.39,-8.03 (active),-8.24 (active),0.201 (inactive),0.36 (inactive),0.996 (inactive),0.675 (inactive),-0.707 (inactive),-6.58,0.223
CC(=O)NCCCC[C@@H]1NC(=O)[C@H]2C[C@@H](C(=O)NCCCCCCNC(=O)CS)[C@@H](c3cccc(OCCO)c3)N2C1=O,-0.769,0.251,-0.644,-0.504,0.236,-1.4,-0.306 (inactive),0.186,-0.0983,-0.131 (inactive),-0.0625,0.535 (inactive),-0.469 (inactive),0.929 (inactive),0.339 (inactive),1.05 (inactive),0.0843 (inactive),-0.264 (inactive),-0.737,0.0593
O=C1[C@H]2C=C(I)[C@H](C[C@@H]2c2ccccc2)[C@@]12CO2,-1.3,-0.417,-0.382,-3.18,-3,-1.74,0.789 (inactive),-1.2,-1.32,-0.122 (inactive),-0.488,-11.5 (active),-0.886 (inactive),-0.376 (inactive),0.236 (inactive),-2.23 (inactive),-0.791 (inactive),-1.24 (inactive),-0.603,-0.223
CC1CC/C=C\[C@H]2OC34C=CCN(C(C)(C)C)C(=O)[C@H]3N(CCCO)C(=O)[C@@H]4C2C(=O)O1 (stereo not given in full),-0.459,0.0593,-0.869,1.15,-0.339,-0.749,-0.274 (inactive),-0.0634,0.522,-0.0125 (inactive),-0.216,1 (inactive),-0.32 (inactive),-0.555 (inactive),0.261 (inactive),0.0605 (inactive),-0.282 (inactive),-0.52 (inactive),0.276,-0.02
COCCOC(=O)N1C(=O)[C@@]2(c3cc(C#CCNC(N)=O)ccc31)[C@H](C(=O)Nc1nc3ccccc3s1)[C@H]1C(=O)O[C@H](c3ccccc3)[C@H](c3ccccc3)N1[C@@H]2c1ccccc1OCCO,1.01,0.706,-0.0995,0.223,0.405,-2.73,2.4 (inactive),-0.981,-1.64,-1.29 (inactive),0.0277,0.21 (inactive),-0.482 (inactive),-0.845 (inactive),3.44 (inactive),2.32 (inactive),0.405 (inactive),1.14 (inactive),-1.01,-0.155
CN(C)CCCCNC(=O)[C@H]1C[C@H]2C(=O)NCC(=O)N2[C@H]1c1ccc(O)cc1,-0.685,0.364,-0.239,0.34,-0.0681,-0.253,-0.324 (inactive),0.347,-0.371,1.05 (inactive),1.1,-0.0401 (inactive),0.917 (inactive),0.373 (inactive),-0.599 (inactive),1.56 (inactive),0.0662 (inactive),-0.363 (inactive),0.511,0.147
COCCCNC(=O)[C@@]1(Sc2ccc(C)cc2)CC(=O)N(Cc2ccccc2C(F)(F)F)[C@@H]1c1ccc(CO)cc1I,-0.172,0.224,0.245,-3.18,-2.36,-0.33,-0.101 (inactive),-0.339,-1.33,-0.731 (inactive),-1.07,-2.19 (inactive),-2.56 (inactive),0.0681 (inactive),0.0993 (inactive),-1.2 (inactive),-0.473 (inactive),0.0799 (inactive),-2.75,0.419
CN(C)CCCNC(=O)[C@@H]1c2ccccc2C(=O)N(Cc2ccccc2C(F)(F)F)[C@H]1c1ccc(CO)cc1,1.42,0.747,1.13,0.353,1.09,2.98,-0.343 (inactive),0.188,-0.317,1.45 (inactive),0.788,-0.779 (inactive),0.744 (inactive),-0.0587 (inactive),-0.534 (inactive),0.171 (inactive),0.858 (inactive),0.783 (inactive),0.7,-0.0344
CC(C)NC(=O)[C@@H]1c2ccccc2C(=O)N(Cc2ccc(OC(F)(F)F)cc2)[C@H]1c1ccc(CO)cc1,0.531,1.34,-0.315,1.09,-1.85,2.18,-1.32 (inactive),0.24,-0.498,0.0746 (inactive),-1.14,0.924 (inactive),0.155 (inactive),-4.48 (inactive),0.627 (inactive),0.91 (inactive),-0.386 (inactive),-0.664 (inactive),0.808,-0.16
CC(C)N1C(=O)C[C@@](C(=O)NCCN2CCOCC2)(c2ccc([N+](=O)[O-])cc2)[C@H]1c1ccc(CO)cc1,-0.827,-0.641,-0.235,-0.617,0.0859,0.0432,-0.279 (inactive),-0.95,-0.672,1.05 (inactive),1.68,-1.39 (inactive),0.795 (inactive),-0.1 (inactive),-0.838 (inactive),-0.291 (inactive),0.0506 (inactive),0.445 (inactive),1.23,-0.0747
C=C(/C(=C/C[C@@H](OC(C)=O)c1cccc(OCCO)c1)c1cnc2ccccc2c1)C(C)C,0.295,1.53,0.224,-1.07,-1.97,-1.63,-0.436 (inactive),-0.533,0.581,-0.322 (inactive),-0.682,-0.517 (inactive),-0.421 (inactive),-3.98 (inactive),-0.104 (inactive),0.183 (inactive),0.12 (inactive),-0.406 (inactive),0.213,-0.157
C#CCN1[C@@H](Cc2ccccc2)C(=O)O[C@H](Cc2ccccc2)[C@@H]1/C=C/C1CC1,-0.589,-0.488,0.196,-2,-2.16,2.46,-0.693 (inactive),-0.812,0.4,3.08 (inactive),0.642,-0.236 (inactive),1.56 (inactive),0.0255 (inactive),-0.565 (inactive),0.0761 (inactive),1.37 (inactive),1.06 (inactive),1.62,-0.208
O=C(NCC(O)CO)C1N=C(c2ccc(OCCCO)cc2)N(c2ccccc2)O1 (stereo not given),-0.508,-0.293,0.285,1.22,-1.53,0.499,-0.761 (inactive),-0.877,0.571,-0.0914 (inactive),-0.664,-0.732 (inactive),-0.783 (inactive),-0.568 (inactive),-1.41 (inactive),-0.406 (inactive),0.015 (inactive),-0.003 (inactive),-1,-0.142
